{"source": "PubChem BioAssay", "key": {"[1]": {"assay": "liver-stage malaria parasite growth inhibition, primary screen, cell-based, HepG2, luciferase luminescence, HepG2 viability (AID 624349);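 further: 100% = mean of DMSO negative control wells on the same plate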", "settings": "P. berghei liver stage in HepG2, luciferase luminescence, concentration not given here; parasite load remaining: stronger effect = lower value; viability: measured here: HepG2 viability without parasites"}, "[2]": {"assay": "sensitizers of A549 cells to miR-34 induction, primary screen, imaging, A549 dox-inducible miR-34, nuclei and caspase counts (AID 1347080;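 active means compounds whose cell count with miR-34 switched on is under 0.7 times the count with it off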)", "settings": "A549 miR-34 inducible, Hoechst nuclei count, 48 h"}, "[3]": {"assay": "hESC survival regulators, cell-based (AID 493140; call rule not given here;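 further: cells exposed to compounds for four days before counting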)", "settings": "human embryonic stem cell survival screen; stronger effect = higher value"}, "[4]": {"assay": "inhibitors of Cryptococcus chitosan production, flow cytometry, Cibacron Brilliant Red staining (AID 1347148; call rule not given here;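 further: compound exposure lasted three days at 37 degrees C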)", "settings": "Cryptococcus neoformans chitosan, stronger effect = lower value; at 10 µM unless noted"}, "[5]": {"target": "ATP-dependent translocase ABCB1 (Homo sapiens) (UniProt P08183)", "sequence (P08183 whole entry, looked up)": "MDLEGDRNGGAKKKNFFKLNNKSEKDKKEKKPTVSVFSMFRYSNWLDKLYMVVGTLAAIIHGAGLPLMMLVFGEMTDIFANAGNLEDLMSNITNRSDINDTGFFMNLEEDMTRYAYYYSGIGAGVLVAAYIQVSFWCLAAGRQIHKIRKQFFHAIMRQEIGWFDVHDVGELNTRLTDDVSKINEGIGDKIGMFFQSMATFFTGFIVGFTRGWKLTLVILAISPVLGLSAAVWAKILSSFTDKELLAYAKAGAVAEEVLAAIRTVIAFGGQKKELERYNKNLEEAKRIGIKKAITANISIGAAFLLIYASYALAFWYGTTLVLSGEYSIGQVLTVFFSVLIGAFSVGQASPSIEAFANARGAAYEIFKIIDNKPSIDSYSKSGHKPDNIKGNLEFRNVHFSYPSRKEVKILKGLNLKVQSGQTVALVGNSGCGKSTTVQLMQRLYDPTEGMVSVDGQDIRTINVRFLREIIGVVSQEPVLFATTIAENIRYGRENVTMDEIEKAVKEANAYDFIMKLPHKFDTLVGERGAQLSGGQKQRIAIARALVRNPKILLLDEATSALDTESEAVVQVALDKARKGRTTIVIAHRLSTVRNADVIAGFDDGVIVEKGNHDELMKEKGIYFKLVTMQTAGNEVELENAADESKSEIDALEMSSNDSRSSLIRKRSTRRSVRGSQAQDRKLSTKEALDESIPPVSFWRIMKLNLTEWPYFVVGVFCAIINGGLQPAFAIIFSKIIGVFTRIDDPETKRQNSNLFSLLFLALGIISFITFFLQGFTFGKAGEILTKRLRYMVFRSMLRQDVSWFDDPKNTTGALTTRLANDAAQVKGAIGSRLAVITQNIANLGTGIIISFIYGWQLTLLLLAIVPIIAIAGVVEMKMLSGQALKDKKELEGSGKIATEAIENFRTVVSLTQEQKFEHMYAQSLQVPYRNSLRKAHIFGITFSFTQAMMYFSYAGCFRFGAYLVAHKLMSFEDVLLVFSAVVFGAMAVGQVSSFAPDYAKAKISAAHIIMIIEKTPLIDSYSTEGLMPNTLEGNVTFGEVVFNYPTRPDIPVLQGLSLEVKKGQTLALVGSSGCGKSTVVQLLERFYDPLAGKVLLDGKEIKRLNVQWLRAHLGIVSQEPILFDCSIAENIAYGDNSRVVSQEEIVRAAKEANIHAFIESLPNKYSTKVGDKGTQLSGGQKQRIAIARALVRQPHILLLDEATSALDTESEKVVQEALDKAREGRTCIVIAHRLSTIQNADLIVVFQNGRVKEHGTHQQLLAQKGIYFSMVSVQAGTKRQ", "assay": "MDR1 (ABCB1) efflux transporter inhibition, cell-based (AID 377; in the data active means fluorescence slope change above about 50%)", "settings": "MDR1-expressing cells, fluorescent substrate accumulation slope; stronger effect = higher value; concentration not given here"}, "[6]": {"assay": "survival rescue of mitochondrial mutant cells in low glucose, primary screen, MELAS cybrids, Rieske KO mouse fibroblasts, CellTiter-Glo (AID 1508586;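 active means mean z-score across replicates of 1.96 or higher in either the MELAS or the Rieske mutant cell line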;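 further: z relative to plate mean and SD of compound and empty wells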)"}, "[7]": {"assay": "phospholipid biosynthesis inhibitors in animal cells, primary screen, cell-based, LOPAC library, screen 4 (AID 1347384; call rule not given here)", "settings": "phospholipid biosynthesis inhibition screen, at 10 µM"}, "[8]": {"target": "NAD(+) hydrolase SARM1 (Homo sapiens) (UniProt Q6SZW1)", "sequence (Q6SZW1 whole entry, looked up)": "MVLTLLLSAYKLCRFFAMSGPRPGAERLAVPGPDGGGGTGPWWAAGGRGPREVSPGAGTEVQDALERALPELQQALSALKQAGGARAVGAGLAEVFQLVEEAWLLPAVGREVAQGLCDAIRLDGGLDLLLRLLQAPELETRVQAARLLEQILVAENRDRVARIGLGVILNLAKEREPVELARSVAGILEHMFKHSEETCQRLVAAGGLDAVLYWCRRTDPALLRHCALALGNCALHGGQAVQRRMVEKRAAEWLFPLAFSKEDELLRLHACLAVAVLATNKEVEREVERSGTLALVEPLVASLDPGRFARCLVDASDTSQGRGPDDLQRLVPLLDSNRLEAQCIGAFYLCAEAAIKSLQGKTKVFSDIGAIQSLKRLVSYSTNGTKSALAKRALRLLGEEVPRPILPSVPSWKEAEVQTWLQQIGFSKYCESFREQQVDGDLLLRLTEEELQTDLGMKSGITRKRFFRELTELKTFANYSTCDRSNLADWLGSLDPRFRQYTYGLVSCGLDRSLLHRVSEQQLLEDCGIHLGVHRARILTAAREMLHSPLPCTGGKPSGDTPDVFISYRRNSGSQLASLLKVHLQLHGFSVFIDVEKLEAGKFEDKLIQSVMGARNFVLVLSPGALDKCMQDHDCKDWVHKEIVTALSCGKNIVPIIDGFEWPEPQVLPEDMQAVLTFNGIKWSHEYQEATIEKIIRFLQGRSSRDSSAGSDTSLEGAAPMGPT", "assay": "SARM1 TIR NADase inhibitors, cell lysate, NAD-Glo luminescence (AID 1508614;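 active means compound whose remaining NAD level is above about 45 nM, limit read from the data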)", "settings": "SAM-TIR HEK293T lysate NADase, at 1 µM, stronger effect = higher value"}, "[9]": {"target": "Mitogen-activated protein kinase 7 (Homo sapiens) (UniProt Q13164)", "sequence (Q13164 whole entry, looked up, the tested form may be a part)": "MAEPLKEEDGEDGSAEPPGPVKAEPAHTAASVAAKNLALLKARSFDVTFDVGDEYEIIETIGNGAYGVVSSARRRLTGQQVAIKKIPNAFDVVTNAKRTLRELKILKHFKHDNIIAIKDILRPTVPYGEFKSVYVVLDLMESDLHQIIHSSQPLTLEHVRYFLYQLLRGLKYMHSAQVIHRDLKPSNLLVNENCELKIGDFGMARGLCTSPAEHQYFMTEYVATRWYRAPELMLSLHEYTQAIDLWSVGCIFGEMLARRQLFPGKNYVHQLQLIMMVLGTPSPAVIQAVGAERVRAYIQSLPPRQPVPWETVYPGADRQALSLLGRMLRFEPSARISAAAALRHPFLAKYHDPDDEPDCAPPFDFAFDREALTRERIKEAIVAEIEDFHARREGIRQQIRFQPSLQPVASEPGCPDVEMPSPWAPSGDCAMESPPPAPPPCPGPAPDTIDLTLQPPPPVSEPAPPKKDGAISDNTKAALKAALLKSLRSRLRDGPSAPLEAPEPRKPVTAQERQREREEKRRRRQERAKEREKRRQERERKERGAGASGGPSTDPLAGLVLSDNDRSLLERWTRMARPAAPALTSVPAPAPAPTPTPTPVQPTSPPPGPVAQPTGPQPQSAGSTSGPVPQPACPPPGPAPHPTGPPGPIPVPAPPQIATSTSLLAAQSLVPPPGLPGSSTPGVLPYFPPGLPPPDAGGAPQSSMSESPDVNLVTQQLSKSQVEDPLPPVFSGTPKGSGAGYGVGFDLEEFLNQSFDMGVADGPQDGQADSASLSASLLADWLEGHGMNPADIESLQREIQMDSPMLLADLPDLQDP", "assay": "ERK5 transactivation activators in reporter cells, primary screen, cell-based, HTS (AID 1508626;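 active means luciferase signal above three times the same-plate solvent-only control wells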;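 further: luciferase driven by Gal4-ERK5 fusion binding five Gal4 sites before minimal TATA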)", "settings": "HeLa Gal4-ERK5 transactivation, 18 h, at 5 µM, stronger effect = higher value"}, "[10]": {"settings": "stronger effect = lower value, cell number ratio, induced over uninduced"}, "[11]": {"settings": "measured here: relative caspase fold change +Dox/-Dox"}, "[12]": {"settings": "measured here: total cells with miR-34 induction, stronger effect = lower value"}, "[13]": {"settings": "measured here: total cells without miR-34 induction"}, "[14]": {"settings": "MELAS cybrid survival, CellTiter-Glo 48 h, stronger effect = higher value"}, "[15]": {"settings": "Rieske KO mouse fibroblast survival, CellTiter-Glo 72 h"}}, "note": "Where “and” joins values, the source holds several entries; their conditions need not be identical. Identical values can stand only once. Inconclusive results are not listed. Calls of active or inactive are those of the source. Unless noted, no stated cut-off is given here; in the data, active means parasite load remaining mostly below about 12% (no sharp cut-off); inactive means mostly above about 10%.", "data": [{"smiles": "c1cncc([C@H]2CCCCN2)c1", "values": [{"measurement": "parasite load remaining", "setting": "[1]", "result": "92.6% (inactive)"}, {"measurement": "viability", "setting": "[1]", "result": 99.3, "unit": "%"}, {"measurement": "fold change", "setting": "[2]; [10]", "result": "0.89 (inactive)"}, {"measurement": "fold change", "setting": "[2]; [11]", "result": 1.12}, {"measurement": "cell count", "setting": "[2]; [12]", "result": 8860}, {"measurement": "cell count", "setting": "[2]; [13]", "result": 9960}]}, {"smiles": "CC[C@H]1CN2CCC1C[C@H]2[C@H](O)c1ccnc2ccc(OC)cc12", "note": "(stereo partly specified)", "values": [{"measurement": "survival", "setting": "[3]", "result": "6.08 (inactive)"}, {"measurement": "parasite load remaining", "setting": "[1]", "result": "83.6% (inactive) and 51.6% (inactive)"}, {"measurement": "viability", "setting": "[1]", "result": "106% and 80.9%"}, {"measurement": "fold change", "setting": "[2]; [10]", "result": "0.867 (inactive)"}, {"measurement": "fold change", "setting": "[2]; [11]", "result": 1.17}, {"measurement": "cell count", "setting": "[2]; [12]", "result": 8140}, {"measurement": "cell count", "setting": "[2]; [13]", "result": 9390}]}, {"smiles": "CC[C@H]1C2C[C@H]3[C@@H]4N(C)c5ccccc5C45C[C@H](C2[C@H]5O)N3[C@@H]1O", "note": "(stereo partly specified)", "values": [{"measurement": "parasite load remaining", "setting": "[1]", "result": "126% (inactive)"}, {"measurement": "viability", "setting": "[1]", "result": 98.7, "unit": "%"}, {"measurement": "fold change", "setting": "[2]; [10]", "result": "0.84 (inactive)"}, {"measurement": "fold change", "setting": "[2]; [11]", "result": 1.31}, {"measurement": "cell count", "setting": "[2]; [12]", "result": 8780}, {"measurement": "cell count", "setting": "[2]; [13]", "result": 10400}]}, {"smiles": "COc1cc2c(c(OC)c1OC)-c1ccc(O)c(=O)cc1[C@@H](N)CC2", "values": [{"measurement": "parasite load remaining", "setting": "[1]", "result": "106% (inactive)"}, {"measurement": "viability", "setting": "[1]", "result": 105, "unit": "%"}, {"measurement": "fold change", "setting": "[2]; [10]", "result": "0.884 (inactive)"}, {"measurement": "fold change", "setting": "[2]; [11]", "result": 1.33}, {"measurement": "cell count", "setting": "[2]; [12]", "result": 5720}, {"measurement": "cell count", "setting": "[2]; [13]", "result": 6460}]}, {"smiles": "C[C@H]1CC[C@@H]2[C@@H](C)[C@H]3[C@H](C[C@H]4[C@@H]5CC=C6C[C@@H](O[C@@H]7O[C@H](CO)[C@H](O)[C@H](O[C@@H]8O[C@H](CO)[C@@H](O)[C@H](O)[C@H]8O)[C@H]7O[C@@H]7O[C@@H](C)[C@H](O)[C@@H](O)[C@H]7O)CC[C@]6(C)[C@H]5CC[C@]34C)N2C1", "values": [{"measurement": "parasite load remaining", "setting": "[1]", "result": "143% (inactive)"}, {"measurement": "viability", "setting": "[1]", "result": 114, "unit": "%"}, {"measurement": "fold change", "setting": "[2]; [10]", "result": "0.926 (inactive)"}, {"measurement": "fold change", "setting": "[2]; [11]", "result": 1.19}, {"measurement": "cell count", "setting": "[2]; [12]", "result": 8230}, {"measurement": "cell count", "setting": "[2]; [13]", "result": 8880}]}, {"smiles": "CCN1C[C@]2(C)CC[C@H](O)[C@]34C1[C@H](C[C@H]23)[C@@]1(O)C[C@H](OC)[C@H]2C[C@@H]4[C@@H]1C2O", "note": "(stereo partly specified)", "values": [{"measurement": "parasite load remaining", "setting": "[1]", "result": "57.3% (inactive)"}, {"measurement": "viability", "setting": "[1]", "result": 100, "unit": "%"}, {"measurement": "fold change", "setting": "[2]; [10]", "result": "0.863 (inactive)"}, {"measurement": "fold change", "setting": "[2]; [11]", "result": 1.17}, {"measurement": "cell count", "setting": "[2]; [12]", "result": 9000}, {"measurement": "cell count", "setting": "[2]; [13]", "result": 10400}]}, {"smiles": "C[C@]12CC3SC3C[C@@H]1CC[C@@H]1[C@@H]2CC[C@]2(C)[C@@H](O)CC[C@@H]12", "note": "(stereo partly specified)", "values": [{"measurement": "survival", "setting": "[3]", "result": "17.5 (inactive)"}, {"measurement": "parasite load remaining", "setting": "[1]", "result": "87.8% (inactive)"}, {"measurement": "viability", "setting": "[1]", "result": 72.9, "unit": "%"}, {"measurement": "fold change", "setting": "[2]; stronger effect = lower value", "result": "0.913 (inactive)"}, {"measurement": "fold change", "setting": "[2]; [11]", "result": 0.52}, {"measurement": "cell count", "setting": "[2]; [12]", "result": 9130}, {"measurement": "cell count", "setting": "[2]; [13]", "result": 10000}]}, {"smiles": "CC1(C)[C@@H](O)C[C@H]2[C@](C)(O)[C@@H]3CCC4[C@@H](O)[C@@]3(C[C@@H](O)[C@@]21O)C[C@@]4(C)O", "values": [{"measurement": "fold fluorescence", "setting": "[4]", "result": "2.34 [at 135 µM] (active)"}]}, {"smiles": "CC[C@H](C)[C@H]1O[C@]2(C=C[C@@H]1C)C[C@@H]1C[C@@H](C/C=C(\\C)C(O[C@H]3C[C@H](OC)C(O[C@H]4C[C@H](OC)[C@@H](O)[C@H](C)O4)[C@H](C)O3)[C@@H](C)/C=C/C=C3\\CO[C@@H]4[C@H](O)C(C)=C[C@@H](C(=O)O1)[C@]34O)O2", "note": "(stereo partly specified)", "values": [{"measurement": "fluorescence slope change", "setting": "[5]", "result": "61.5% (active)"}, {"measurement": "z-score", "setting": "[6]; [14]", "result": "-1.19 (inactive)"}, {"measurement": "z-score", "setting": "[6]; [15]", "result": 1.52}]}, {"smiles": "C=C1C(=O)O[C@H]2C[C@H](C)[C@H]3C=CC(=O)[C@]3(C)[C@H](O)[C@@H]12", "values": [{"measurement": "fold fluorescence", "setting": "[4]", "result": "9.09 [at 190.6 µM] (inactive)"}]}, {"smiles": "CCCCCCCCCCCCCCCC(=O)OC[C@@H](COP(=O)([O-])OCC[N+](C)(C)C)OC(C)=O", "values": [{"measurement": "fold fluorescence", "setting": "[4]", "result": "4.75 (inactive)"}]}, {"smiles": "[Cl][Pt].[NH2-].[NH2-].c1ccncc1", "values": [{"measurement": "outcome", "setting": "[7]", "result": "inactive"}]}, {"smiles": "CC(C)[C@@H]1NC(=O)[C@H](C(C)C)OC(=O)[C@@H](C(C)C)NC(=O)[C@@H](C)OC(=O)[C@@H](C(C)C)NC(=O)[C@H](C(C)C)OC(=O)[C@@H](C(C)C)NC(=O)[C@@H](C)OC(=O)[C@H](C(C)C)NC(=O)[C@H](C(C)C)OC(=O)[C@H](C(C)C)NC(=O)[C@H](C)OC1=O", "values": [{"measurement": "fold fluorescence", "setting": "[4]", "result": "7.5 [at 45 µM] (inactive)"}]}, {"smiles": "C=CC[C@]1(O)CC[C@H]2[C@@H]3CCC4=CC(=O)CCC4=C3C=C[C@@]21C", "values": [{"measurement": "z-score", "setting": "[6]; [14]", "result": "0.712 (inactive)"}, {"measurement": "z-score", "setting": "[6]; [15]", "result": 0.629}, {"measurement": "remaining NAD", "setting": "[8]", "result": "10 nM (inactive)"}, {"measurement": "luciferase signal", "setting": "[9]", "result": "60 AU (inactive)"}]}]}
